From PubChem BioAssay
A selection: hits, their analogues and other compounds. The true share with any hit is near 6.2%.
FMDV antiviral: foot and mouth disease virus antiviral activity. FMDV antiviral cell-based qHTS. Potency, µM (top dose mostly 57.9 µM), inactives show top-dose activity change, negative = inhibition, hits mostly inhibitors. 410,000 compounds, 1.2% hits; calls by dose curve; tested in HEK293T cells; note: read-out not given here; potency is the fitted concentration of half-maximal effect; nearly all actives have a fitted effect of over 45% in size
Lassa entry inh: Lassa virus entry inhibition. Lassa virus pseudotype entry inhibition, cell reporter. Potency, µM (top dose mostly 37.9 µM), for the others: at the top dose activity change, negative = inhibition, most hits filed as inhibitors. 300,000 compounds, 1.2% hits. AID 540256; calls by dose curve; tested in HEK293 cells; note: potency is the fitted concentration of half-maximal effect; nearly all actives have a fitted effect of over 50% in size
HCMV inh: human cytomegalovirus inhibition; HFF cells, HCMV-luciferase reporter, 72 h; hits give low values; activity change, negative = inhibition, % at 57.5 µM; 410,000 compounds, 4.5% hits; AID 1259415; in the data active = activity change below about -60%; inconclusive = no clear call, values can overlap the other calls; inactive = above about -39%
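After 16 h attachment at 37C, HFF cells received test compound and HCMV-luciferase (1 PFU/cell); reporter luminescence read 72 h later, data normalized against buffer-only and known inhibitor Salinomycin.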
MARV entry inh: inhibitors of Marburg virus binding or cell entry. Marburg virus pseudotyped entry inhibition, cell reporter. 300,000 compounds, 1.8% hits. AID 540276. Potency, µM (top dose mostly 37.8 µM), inactives show at the highest dose activity change, negative = inhibition, hits mostly inhibitors; calls by dose curve; tested in HEK293 cells; note: potency is the fitted concentration of half-maximal effect
* hit, by the source's call; ? = inconclusive; / = no result shown; ! = not confirmed by another sample; [ ] = another dose, or the depositor's remark. % is set by controls: 0 for no effect and ±100 for the full control effect.

SMILES	FMDV antiviral	Lassa entry inh	HCMV inh	MARV entry inh
CCCCn1c(=O)c(C(=O)Nc2ccccn2)c(O)c2ccccc21	-16%	/	-78*	/
COCCN=C1NN=C(c2ccc(NC(C)=O)cc2)CS1	51%	/	-67*	-17%[46.1 µM]
COc1cccc(C(=O)Nc2ccc3nc(SCc4ccc(C)cc4)sc3c2)c1	0%	-1%[46.1 µM]	-19	6%[46.1 µM]
Clc1ccc2c(c1)N=C(N1CCNCC1)c1ccccc1N2	-15%	?	/	?
Cc1cccc(NC(=O)CSc2nc3ccccc3c(=O)n2C)c1C	?	/	-68*	/
CCN(C(=O)CCS(=O)(=O)c1cc2c(cc1C)NC(=O)CO2)c1cccc(C)c1	-7%	12%[46.1 µM]	-103*	/
CCC(C)NC(=O)Cn1c(=O)n(Cc2ccc(C(=O)NCCCOC)cc2)c(=O)c2ccccc21 (configuration not stated)	9%	0%[46.1 µM]	1	17%[46.1 µM]
COc1ccccc1-n1c(/C=C/c2ccccc2)nc2ccccc2c1=O	-2%	-3%[46.1 µM]	18	/
COc1ccccc1C1=NNC(=NCc2ccccc2)SC1	24%	12%	-60*	?
CC1(Cc2ccc(Cl)cc2)C(=O)Nc2c(Cl)cccc21 (configuration not stated)	0%	/	/	/
COC(=O)[C@H]1C[C@@H]1[C@H](NP(=O)(c1ccccc1)c1ccccc1)c1ccccc1	2%	5%	-11	-45%
CCC1CCCCN1Cc1c(O)ccc2c(=O)c(-c3ccccc3)coc12 (configuration not stated)	-1%	?	-92*	?
COC1=C[C@H](C(=O)NCc2ccccc2)[C@H](C)[C@@H](c2ccccc2)CC1=O	/	/	/	-1%[14.2 µM]
CSc1ccc(CN2CCN(C(=O)c3ccc([N+](=O)[O-])cc3)CC2)cc1	?	?	-75*	?
Cc1ccc2[nH]cc(C(c3ccccc3)c3ccc(C)s3)c2c1 (configuration not stated)	?	?	-100*	?
COC(=O)Cc1ccc(NC(=S)N2CCN(c3ccccn3)CC2)cc1	-7%	/	-24	/
COc1cc(C)c(C)cc1S(=O)(=O)N1CCN(Cc2ccccc2)CC1	/	1%	-62*	-17%
COc1cc(/C=C/c2nc3ccccc3c(=O)n2-c2cccc(O)c2)ccc1O	?	1.3µM*	0	?
Cc1ncc(CSSCc2cnc(C)c(O)c2CO)c(CO)c1O	/	/	-16	/
COc1ccc(/C=N/NC(=O)c2ccc(Br)cc2)c(OC)c1	26%	-19%[46.1 µM]	?	-3%[46.1 µM]
COc1cc(C(=O)N=c2sccn2C)c([N+](=O)[O-])cc1OC	9%	17%[46.1 µM]	-9	6%[46.1 µM]
Cc1nnc(SCc2cccc([N+](=O)[O-])c2)[nH]c1=O	-8%	-4%[46.1 µM]	-81*	21%[46.1 µM]
COc1ccc(NC(=O)Cc2cccs2)cc1S(=O)(=O)N1CCCCC1	21%	1µM*	-6	-24%
Cc1cccc(Cn2c(=O)n(CC3CCC(C(=O)N4CCOCC4)CC3)c(=O)c3sccc32)c1 (configuration not stated)	?	-18%[46.1 µM]	-28	/
COc1ccc(NC(=O)CCc2nc3cccnc3n2-c2ccccc2)cc1Cl	-24%	9%[46.1 µM]	-31	?
SMILES	FMDV antiviral	Lassa entry inh	HCMV inh	MARV entry inh
O=C(CN(Cc1ccccc1F)C(=O)c1csnn1)NCc1ccc2c(c1)OCO2	-5%	2.8µM*	-16	-8%[46.1 µM]
CCCCCN(CCCCC)C(=O)C(CCC(=O)O)NC(=O)c1ccc(Cl)c(Cl)c1 (configuration not stated)	-11%	-1%	-61*	?
Cc1cnc(CNc2ccnc(-c3ccoc3)n2)cn1	5%	/	/	/
c1ccc(-n2cnnc2SCc2cn3ccsc3n2)cc1	29%	0%	-11	?
CCCCN=C[C@]12CCC(O)CC1(O)CCC1[C@@H]2CC[C@]2(C)[C@H](C3C=CC(=O)O3)CCC12O (some centres not stated)	-24%	?	-97*	3.5µM*
CCN1CCN(c2ncnc3ccc(Br)cc23)CC1	-29%	-2%	-67*	-21%
Cc1cc(NC(=O)NC(=O)c2ccccc2NC(=O)CN(C)C)ccc1Oc1ncc(Br)cn1	0%	?	-24	?
Cc1ccc(S(=O)(=O)Nc2ccc(Nc3nccn4c(-c5cccc(OC(F)(F)F)c5)cnc34)cc2)cc1	-23%	/	-16	/
Cc1cccc(N(C)C(=O)CCS(=O)(=O)c2cc3c(cc2Cl)NC(=O)CO3)c1	-16%	/	-23	/
COc1ccc(N2CC(O)=C(c3nc(-c4ccc(Br)cc4)cs3)C2=N)cc1	5%	/	-67*	/
CC1CCN(S(=O)(=O)c2ccc3nc(Nc4cccc(F)c4)ccc3c2)CC1	-11%	-21%[46.1 µM]	-102*	/
Cc1ccc(C)c(N2CCN(CCCNC(=O)c3cnn(-c4cccc(Cl)c4)c3C3CCN(C(=O)OC(C)(C)C)CC3)CC2)c1	-10%	13µM*	-4	/
CC1(C)CC(=O)C(CS(=O)(=O)c2ccccc2)=C(Cl)C1	-17%	/	-68*	/
CCC[C@H](/C=C/C(=O)OC(C)(C)C)NC(=O)C(F)(F)F	/	/	17	/
CC(C)Oc1ccc(CN2CCc3nc(Nc4ccc5c(c4)OCCO5)ncc3C2)cc1	-28%	-1%[46.1 µM]	?	/
CC(C)CC(N)C(=O)NC(C)C(=O)O (configuration not stated)	6%	/	/	/
O=C(Nc1nnc([C@H]2C[C@H](O)[C@@H](CO)O2)s1)c1cccc(Oc2ccccc2)c1	2%	/	13	/
COc1ccc(N=CC2=C(O)c3ccccc3C2=O)c(OC)c1	?	2.5µM*	-31	?
CC(=O)NCCNc1nc(-c2cccc(NS(C)(=O)=O)c2)nc2ccccc12	-10%	/	/	/
CCC(O)(CC)C(=O)NN(C(=O)CCl)c1ccccc1	?	-27%	-94*	?
Cc1ccc2[nH]c3c(N4CCc5ccccc5C4)ncnc3c2c1	?	?	-67*	6.3µM*
CC1CCCN(c2ncnc3c2cnn3-c2ccccc2)C1 (configuration not stated)	-11%	/	?	/
CCCCOC(=O)/C=C\C(=O)OCCCC	-32%	/	0	/
Cc1ccc(NC(=O)c2csc(-c3ccccc3)c2C)cc1	?	6.5µM*	-13	13µM*
O=C(/C=C/c1ccc(Br)cc1)c1ccc(NC2=NCCCS2)cc1	16µM*	?	-100*	?
Cn1c(SCc2cccc(C#N)c2)nc2ccccc2c1=O	?	?	-64*	-7%[46.1 µM]
O=C(c1cnccn1)N1CC(=O)N2[C@H](C1)[C@@H](c1ccc(Br)cc1)[C@@H]2CO	/	/	-4	/
CCN(C(=O)CSc1nc(C)nc2sc(C)c(C)c12)c1ccc(F)cc1	?	/	16	/
O=C1C2=C(C(=O)c3ccccc31)[C@H]1O[C@](c3ccsc3)(Cc3c1ccc1ccccc31)O2	/	/	/	15%[14.2 µM]
